High-throughput results (PubChem BioAssay)
Only some compounds are listed: those with a hit (about 2.4% of all), similar ones and a draw of the others.
Pol iota inh = inhibitors of human DNA polymerase iota; AID 588590; Q9UNA4; 390,000 compounds, 1% hits; Pol iota fluorescent replication assay, 10 min; Potency, µM (titrated, usually from 115 µM), for inactives: top-dose activity, negative = inhibition, actives largely listed as inhibitors
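Pol iota at 10 nM preincubated 15 min with compounds at room temperature; reaction started with fluorescent substrate, 50 nM final. Fluorescence read kinetically at 0 and 10 min; buffer-only wells as negative control.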
Pol eta inh = DNA polymerase eta (human) inhibition. recombinant Pol eta, fluorescent DNA replication assay. Potency, µM (titrated, usually from 114 µM), for the others: at the top dose activity change, negative = inhibition, hits mostly inhibitors. 390,000 compounds, 1.2% hits; further: on the % scale 0 is the no-effect control and ±100 the full control effect
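Fluorescent replication assay: 50 nM final substrate added after a 15 min room-temperature compound preincubation with 10 nM enzyme. Signal taken at 0 min and again at 10 min.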
Pol kappa inh = blocks human DNA polymerase kappa activity. Q9UBT6. purified Pol kappa, fluorescent DNA synthesis assay, 10 min. Potency, µM (series often up to 107 µM), without a hit: top-dose activity, negative = inhibition, hits mostly inhibitors. 400,000 compounds, 0.53% hits; further: on the % scale 0 is the no-effect control and ±100 the full control effect
Target sequence (Q9UBT6 whole entry, looked up): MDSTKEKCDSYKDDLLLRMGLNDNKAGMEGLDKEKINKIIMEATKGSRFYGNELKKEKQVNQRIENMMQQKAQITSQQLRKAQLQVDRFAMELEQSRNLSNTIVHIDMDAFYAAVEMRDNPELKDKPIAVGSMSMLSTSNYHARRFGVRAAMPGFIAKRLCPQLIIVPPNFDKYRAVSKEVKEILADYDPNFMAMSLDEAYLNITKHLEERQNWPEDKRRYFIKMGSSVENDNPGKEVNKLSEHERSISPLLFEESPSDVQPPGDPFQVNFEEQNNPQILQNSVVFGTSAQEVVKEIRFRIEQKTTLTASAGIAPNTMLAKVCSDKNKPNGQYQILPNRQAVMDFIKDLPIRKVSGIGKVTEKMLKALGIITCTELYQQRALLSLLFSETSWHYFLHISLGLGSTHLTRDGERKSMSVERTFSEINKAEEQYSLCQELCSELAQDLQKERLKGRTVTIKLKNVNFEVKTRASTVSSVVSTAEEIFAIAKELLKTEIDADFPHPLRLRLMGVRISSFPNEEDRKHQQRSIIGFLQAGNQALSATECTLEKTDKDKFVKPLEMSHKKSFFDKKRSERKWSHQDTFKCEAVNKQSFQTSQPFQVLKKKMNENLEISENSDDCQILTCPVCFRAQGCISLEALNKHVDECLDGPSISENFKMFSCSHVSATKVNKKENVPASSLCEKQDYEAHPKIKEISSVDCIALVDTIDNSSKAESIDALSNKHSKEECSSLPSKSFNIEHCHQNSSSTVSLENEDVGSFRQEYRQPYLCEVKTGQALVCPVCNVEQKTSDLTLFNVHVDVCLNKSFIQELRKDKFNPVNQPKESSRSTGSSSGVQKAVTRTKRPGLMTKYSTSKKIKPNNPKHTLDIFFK
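10 nM Pol kappa was preincubated with compounds for 15 min at room temperature. Reaction started with 50 nM (final) substrate. Fluorescence read kinetically at 0 and 10 min.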
FEN1 inh = inhibitors of human flap endonuclease 1; P39748; Recombinant FEN1 flap cleavage, fluorescence, 15 min; Potency, µM (top dose mostly 114 µM), without a hit: at the top dose activity change, negative = inhibition, actives largely listed as inhibitors; 390,000 compounds, 0.35% hits; AID 588795; further: on the % scale 0 is the no-effect control and ±100 the full control effect; nearly all actives have a fitted effect of over 65% in size
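Read-out was taken twice, immediately and after 15 min, following addition of 50 nM substrate to 10 nM FEN1 that had sat with test compound for 15 min at room temperature. Curves came from a four-parameter Hill model.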
WRN helicase inh = inhibitors of human WRN helicase | 360,000 compounds, 0.46% hits | WRN helicase unwinding, fluorescent forked duplex, kinetic | Q14191 | Potency, µM (doses to about 114 µM), inactives show at the highest dose activity change, negative = inhibition, usual class: inhibitors; further: on the % scale 0 is the no-effect control and ±100 the full control effect; nearly all actives have a fitted effect of over 55% in size
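Kinetic red-fluorescence monitoring (525/598 nm) tracks WRN helicase activity after 100 nM fluorophore-quencher forked duplex and 2 mM ATP are added to 20 nM enzyme pretreated 15 min at room temperature with compound.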
POLB inh = blocks human DNA polymerase beta activity | P06746 | Pol beta primer extension/strand displacement, fluorescence kinetic | Potency, µM (doses to about 114 µM), inactives show at the top dose activity change, negative = inhibition, usual class: inhibitors | 340,000 compounds, 1.3% hits | AID 485314; further: on the % scale 0 is the no-effect control and ±100 the full control effect
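10 nM enzyme + cpd, 15 min RT; start with substrate 50 nM final; read 0 min and after 10 min RT. Corrected, normalized data; 4-parameter Hill curve fit.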
* marks the source's active call; other numbers are inactive results; ? = inconclusive; / = no result given; ! = repeats disagree; [ ] = another dose, or the depositor's remark. The call rests on the fitted dose curve; in most records, active means well fitted curve in the direction sought with a large enough effect; inconclusive means small, poorly fitted or top-dose-only effect, or another doubt; inactive means no such curve, though single readings can be large; an effect the other way counts as inactive or inconclusive. Potency means the concentration at half of the fitted maximal effect.

SMILES	Pol iota inh	Pol eta inh	Pol kappa inh	FEN1 inh	WRN helicase inh	POLB inh
Fc1ccc(/C=C2\CCCC3=C2Nc2ncnn2C3c2ccc(F)cc2)cc1 (configuration not stated)	-13%	-14%	-16%	-22%	50µM*	30%
O=C(Nc1cccc(S(=O)(=O)NC2=NCCCCC2)c1)C1COc2ccccc2O1 (configuration not stated)	?	?	-24%	16%	?	13µM*
C=C1C=C(C(F)(F)F)n2ncc(C(=O)NCc3ccc(F)cc3)c2N1	14%	/	-17%	-17%	/	/
CCOc1ccc(NC(=O)CSc2nc(C3CC3)nc3ccccc23)cc1	33%	1%	-4%	-5%	3%	1%
Cc1ccc(S(=O)(=O)c2c(N)n(/N=C/c3ccco3)c3nc4ccccc4nc23)cc1	-6%	-13%	-7%	-16%	-7%	14%
COc1ccc(NC(=O)COc2ccccc2C(=O)Nc2ccccc2)cc1	46%	/	8%	11%	/	/
O=C(C[n+]1cccc(I)c1)c1ccc(F)cc1	9%	/	3%	1%	/	/
Cn1c(SCC(=O)NCc2ccco2)nc2ccccc2c1=O	26%	-2%	-10%	-7%	1%	39%
Cc1c(OCc2ccc(C(=O)O)o2)ccc2c3c(c(=O)oc12)CCC3	40µM*	18µM*	5%[60.1 µM]	-12%	-27%	35µM*
CCCC1=C/C(=C/c2ccc(-c3ccccc3OC)o2)C(=O)O1	?	25µM*	-38%	7%	-28%[57.1 µM]	?
CNC(=O)COC(=O)c1c2c(nc3ccccc13)CCC2	8.9µM*	25µM*	?	?	-17%[57.1 µM]	20µM*
O=C(Nc1ncnc2sc3c(c12)CCCC3)c1ccncc1	36%	-20%	9%	-2%	1%	8%
Cc1ccc(C(=O)Oc2coc(CSc3nnc(NC(=O)c4cccs4)s3)cc2=O)cc1	?	?	?	-16%	-13%[11.6 µM]	25µM*
CCN(CC)C1CC(=O)N(c2cccc(C)c2)C1=O (configuration not stated)	/	/	/	/	/	-10%
CC(=O)c1cccc(S(=O)(=O)NC(C)C2CC3CCC2C3)c1 (configuration not stated)	?	?	-5%	-14%	?	22µM*
O=C(Nc1cccc2cccnc12)c1ccc(Br)cc1	-8%	/	-1%	-27%	/	/
[O][C@H]1[C@@H](O)[C@@H](CO)O[C@@H](O[C@@H]2[C@@H]3OC[C@H]2O[C@H](O[C@@H]2[C@@H](O)[C@H](C[C@@H]4[C@@H]5OC[C@H]4O[CH][C@@H]5O)O[C@H](CO)[C@@H]2OS(=O)(=O)O)[C@@H]3OS(=O)(=O)O)[C@@H]1O	/	/	32µM*	/	/	/
CCC1=NN2C(=N)/C(=C\c3ccc(OCCOc4ccccc4)c(OC)c3)C(=O)N=C2S1	/	/	/	/	/	-1%
CC(C)(C)c1ccc(C(=O)NNc2ncnc3c2cnn3-c2ccc(Cl)cc2)cc1	14%	1%	0%[60.1 µM]	1%	/	-8%
O=C(NCCn1cc(SCc2ccccc2)c2ccccc21)c1cccs1	89µM*	-18%	?	89µM*	/	17%
C=C1CCN(C(C)C(=O)OCc2cccc(C)c2)S(=O)(=O)c2ccccc21 (configuration not stated)	-6%	/	-4%	-18%	/	/
O=C(COC(=O)CCCc1nc2ccccc2s1)Nc1ncc(Cl)cc1Cl	96%	?	0%	-2%	-14%	40µM*
Cc1nc2cc(N=NC3=C(O)CCCC3=O)ccc2s1	50µM*	-16%	-28%	-5%	-5%	-26%
COc1cccc2cc(C(=O)C3=C(O)C(=O)N(Cc4ccco4)C3c3cccnc3)oc12 (configuration not stated)	4%	3.5µM*	-12%	-7%	-10%[57.1 µM]	-1%
COc1ccccc1C(=O)NC(=O)COC(=O)c1nccnc1N	3%	18µM*	-22%	0%	-12%	/
SMILES	Pol iota inh	Pol eta inh	Pol kappa inh	FEN1 inh	WRN helicase inh	POLB inh
COC(=O)c1sccc1NC(=O)Nc1ccc(C)cc1	-15%	-11%	-7%	-13%	1%	-2%
COc1cccc(C(=O)N(Cc2ccc(N(C)C)cc2)Cc2ccco2)c1	20%	/	0%	7%	/	1%
COc1ccc2[nH]cc(CCNc3ncncc3-c3ccoc3)c2c1	/	/	-4%[60.1 µM]	/	/	/
COCCCn1c(=N)c(C(=O)NCc2ccco2)cc2c(=O)n3ccccc3nc21	79µM*	-5%	-15%	-8%	/	-19%
O=C(NC(=S)Nc1c(Cl)ccc2nsnc12)c1ccco1	25µM*	-4%	-24%	-13%	-18%	10%
C#CCOCCOCCOCCNc1nc(N2CCN(C(=O)CCCCCCCCCCNC(=O)[C@@H](CCSC)n3cc(CCO)nn3)CC2)nc(N2CCN(C(=O)CCCCCCCCCCNC(=O)[C@H]([C@@H](C)CC)n3cc(CCCCN=C(N)N)nn3)CC2)n1	?	79µM*	-22%	22µM*	?	/
O=C(COC(=O)c1ccc(C(F)(F)F)cc1)NC(=O)C1CCCCC1	-13%	/	-11%	14%	/	/
COc1cccc(/C=C/c2ccc3ccccc3[n+]2C)c1OC	2%	/	-33%	?	/	/
Nc1nc(=S)[nH]c2n[nH]nc12	40µM*	/	0%	-23%	/	/
C/C(CC(=O)Nc1ccc(Cl)c(C(F)(F)F)c1)=N\NC(=O)c1cc2ccccc2cc1O	89µM*	-8%	?	-20%	-11%[57.1 µM]	-14%
CCOc1ccc(-c2cc(C)n3nc(C(=O)Nc4cc(Cl)ccc4O)cc3n2)cc1	79µM*	?	-69%	-20%	/	7.1µM*
Cc1cccnc1NC(=S)NC(=O)/C=C/c1ccco1	?	?	-38%	11%	-26%	-11%
CCCCCCn1c(=O)[nH]c2nc3cc(N)ccc3nc2c1=O	27%	-23%	-16%	-1%	-32%[57.1 µM]	10µM*
Cc1ccc2nc3c(cc2c1)c(C)nn3-c1ccccc1	8%	-18%	19%	6%	5%	20%
C[C@@H](NC(=O)/C(C#N)=C/c1ccc(O)c(O)c1)c1ccccc1	?	14µM*!	?	?	-14%	10%[57.1 µM]
O=C(Nc1ccc(O)cc1C(=O)O)c1ccc2c(c1)C(=O)N(Cc1ccco1)C2=O	?	40µM*	-28%	?	?	?
CCCCCCOc1ccc(C2C(=O)N(C3CCCCC3)CC(=O)N2CCC)cc1 (configuration not stated)	18%	-23%	-15%[60.1 µM]	-19%	/	-14%
